# According to the supplement of paper PMC8728848:
# Many of the other results were omitted from the sample, so the strongest signals are more common in it than they were.
# B1: RobpsCRA (Robinia pseudoacacia) (protein)
# chain: IKGGYWYSGSGLAVSDINPSHFTHLFCAFADLDPNTNKLTISSSNAAAFSTFTQTVRAKNPSVKTLLSIGGGGGRALAAVFANMASQASRRKSFIDSSIQLARRNNFHGLDLDWEYPSSDIDKTNFASLIREWRAAVATESSTSGTPALLLSAAVGGSDQITPLKYYPGEAIANNLDWVNVMTYDLYTSDSYPTLTQPPAPLFYPRGIFSADEGITKWIQSGVPESKLALGLPFYGFKWRLSDPNNHGLFAPATQGLGAVKYKDIVNTGGQVEFDSTYVTNYCFKGTDWYGYDDTQSISAKVAYAKQRGLFGYFAWHIEQDSNWALS
# How the values were obtained:
# Assay in all cases: glycan array binding signal (z-score within array); higher = stronger binding
# Conditions in all cases: glycan notation: IUPAC condensed, linker removed
# [1] = biological target: Fuc(a1-2)Gal(b1-3)GlcNAc(b1-3)GalNAc
# Summary of the method: (§1)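 The binding signal is a Z-score computed within each array and averaged over linkers. Arrays of the same protein sequence at different concentrations or buffers were also averaged together. Data originate from 3228 arrays in the Consortium for Functional Glycomics database, kept only where the protein sequence was available.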
# [2] = biological target: Fuc(a1-2)Gal(b1-4)Glc
# Summary of the method: as §1
# [3] = biological target: Fuc(a1-2)Gal(b1-4)GlcNAc(b1-2)Man(a1-3)[Fuc(a1-2)Gal(b1-4)GlcNAc(b1-2)Man(a1-6)]Man(b1-4)GlcNAc(b1-4)GlcNAc
# Summary of the method: as §1
# [4] = biological target: Fuc(a1-2)[Gal(a1-3)]Gal(b1-3)GalNAc
# Summary of the method: as §1
# [5] = biological target: Fuc(a1-2)[Gal(a1-3)]Gal(b1-3)GlcNAc(b1-2)Man(a1-3)[Fuc(a1-2)[Gal(a1-3)]Gal(b1-3)GlcNAc(b1-2)Man(a1-6)]Man(b1-4)GlcNAc(b1-4)GlcNAc
# Summary of the method: as §1
# [6] = biological target: Fuc(a1-2)[GalNAc(a1-3)]Gal(b1-3)GlcNAc(b1-2)Man(a1-3)[Fuc(a1-2)[GalNAc(a1-3)]Gal(b1-3)GlcNAc(b1-2)Man(a1-6)]Man(b1-4)GlcNAc(b1-4)[Fuc(a1-6)]GlcNAc
# Summary of the method: as §1
# [7] = biological target: Fuc(a1-2)[GalNAc(a1-3)]Gal(b1-3)GlcNAc(b1-6)GalNAc
# Summary of the method: as §1
# [8] = biological target: Fuc(a1-2)[GalNAc(a1-3)]Gal(b1-4)GlcNAc(b1-6)GalNAc
# Summary of the method: as §1
# [9] = biological target: Fuc(a1-2)[GalNAc(a1-3)]Gal(b1-4)[Fuc(a1-3)]GlcNAc
# Summary of the method: as §1
# [10] = biological target: Fuc(a1-2)[GalNAc(a1-3)]Gal(b1-4)[Fuc(a1-3)]GlcNAc(b1-3)GalNAc
# Summary of the method: as §1
# [11] = biological target: Fuc(a1-3)[Gal(b1-4)]GlcNAc(b1-3)GalNAc
# Summary of the method: as §1
# [12] = biological target: Fuc(a1-3)[Gal3S(b1-4)]Glc
# Summary of the method: as §1
# [13] = biological target: Fuc(a1-3)[Gal3S(b1-4)]GlcNAc6S
# Summary of the method: as §1
# [14] = biological target: Fuc(a1-4)GlcNAc
# Summary of the method: as §1
# [15] = biological target: Gal(a1-3)Gal(b1-3)GlcNAc(b1-6)GalNAc
# Summary of the method: as §1
# [16] = biological target: Gal(a1-3)[Gal(a1-4)]Gal(b1-4)GlcNAc
# Summary of the method: as §1
# [17] = biological target: Gal(a1-4)Gal(b1-4)GlcNAc(b1-2)Man(a1-3)[Gal(a1-4)Gal(b1-4)GlcNAc(b1-2)Man(a1-6)]Man(b1-4)GlcNAc(b1-4)GlcNAc
# Summary of the method: as §1
# [18] = biological target: Gal(b1-2)Gal
# Summary of the method: as §1
# [19] = biological target: Gal(b1-3)GalNAc(b1-3)Gal(a1-4)Gal(b1-4)Glc
# Summary of the method: as §1
# [20] = biological target: Gal(b1-3)GlcNAc(b1-2)[Gal(b1-3)GlcNAc(b1-6)]Man(a1-6)[Gal(b1-3)GlcNAc(b1-2)Man(a1-3)]Man(b1-4)GlcNAc(b1-4)GlcNAc
# Summary of the method: as §1
# [21] = biological target: Gal(b1-3)GlcNAc(b1-3)Gal(b1-4)GlcNAc(b1-3)Gal(b1-4)GlcNAc(b1-2)[Gal(b1-3)GlcNAc(b1-3)Gal(b1-4)GlcNAc(b1-3)Gal(b1-4)GlcNAc(b1-6)]Man(a1-6)[Gal(b1-3)GlcNAc(b1-3)Gal(b1-4)GlcNAc(b1-3)Gal(b1-4)GlcNAc(b1-2)Man(a1-3)]Man(b1-4)GlcNAc(b1-4)[Fuc(a1-6)]GlcNAc
# Summary of the method: as §1
# [22] = biological target: Gal(b1-3)GlcNAc(b1-6)GalNAc
# Summary of the method: as §1
# [23] = biological target: Gal(b1-4)GlcNAc(b1-2)Man(a1-3)[Gal(b1-4)GlcNAc(b1-2)Man(a1-6)]Man(b1-4)GlcNAc(b1-4)GlcNAc
# Summary of the method: as §1
# [24] = biological target: Gal(b1-4)GlcNAc(b1-2)Man(a1-6)[Man(a1-3)]Man(b1-4)GlcNAc(b1-4)GlcNAc
# Summary of the method: as §1
# [25] = biological target: Gal(b1-4)GlcNAc(b1-2)[Gal(b1-4)GlcNAc(b1-6)]Man(a1-6)[Gal(b1-4)GlcNAc(b1-2)Man(a1-3)]Man(b1-4)GlcNAc(b1-4)[Fuc(a1-6)]GlcNAc
# Summary of the method: as §1
# [26] = biological target: Gal(b1-4)GlcNAc(b1-3)Gal(b1-4)GlcNAc(b1-2)Man(a1-3)[Gal(b1-4)GlcNAc(b1-3)Gal(b1-4)GlcNAc(b1-2)Man(a1-6)]Man(b1-4)GlcNAc(b1-4)GlcNAc
# Summary of the method: as §1
# [27] = biological target: Gal(b1-4)GlcNAc(b1-3)Gal(b1-4)GlcNAc(b1-3)Gal(b1-4)GlcNAc(b1-3)Gal(b1-4)GlcNAc(b1-3)Gal(b1-4)GlcNAc(b1-3)Gal(b1-4)GlcNAc(b1-2)Man(a1-3)[Gal(b1-4)GlcNAc(b1-3)Gal(b1-4)GlcNAc(b1-3)Gal(b1-4)GlcNAc(b1-3)Gal(b1-4)GlcNAc(b1-3)Gal(b1-4)GlcNAc(b1-3)Gal(b1-4)GlcNAc(b1-2)Man(a1-6)]Man(b1-4)GlcNAc(b1-4)GlcNAc
# Summary of the method: as §1
# [28] = biological target: Gal(b1-4)GlcNAc(b1-3)GalNAc
# Summary of the method: as §1
# [29] = biological target: Gal3S(b1-4)[Fuc(a1-3)]Glc6S
# Summary of the method: as §1
# [30] = biological target: GalNAc(b1-3)GlcNAc
# Summary of the method: as §1
# [31] = biological target: GalNAc(b1-4)Gal(b1-4)Glc
# Summary of the method: as §1
# [32] = biological target: GlcA3S(b1-3)Gal(b1-4)GlcNAc(b1-3)Gal(b1-4)Glc
# Summary of the method: as §1
# [33] = biological target: GlcNAc(a1-4)Gal(b1-4)GlcNAc(b1-3)Gal(b1-4)GlcNAc
# Summary of the method: as §1
# [34] = biological target: GlcNAc(b1-2)Man(a1-3)[GlcNAc(b1-4)][GlcNAc(b1-2)Man(a1-6)]Man(b1-4)GlcNAc(b1-4)GlcNAc
# Summary of the method: as §1
# [35] = biological target: GlcNAc(b1-3)Fuc
# Summary of the method: as §1
# [36] = biological target: GlcNAc(b1-3)Gal(b1-4)GlcNAc(b1-2)Man(a1-3)[GlcNAc(b1-3)Gal(b1-4)GlcNAc(b1-2)Man(a1-6)]Man(b1-4)GlcNAc(b1-4)GlcNAc
# Summary of the method: as §1
# [37] = biological target: GlcNAc(b1-3)Gal(b1-4)GlcNAc(b1-2)[GlcNAc(b1-3)Gal(b1-4)GlcNAc(b1-6)]Man(a1-6)[GlcNAc(b1-3)Gal(b1-4)GlcNAc(b1-2)Man(a1-3)]Man(b1-4)GlcNAc(b1-4)GlcNAc
# Summary of the method: as §1
# [38] = biological target: GlcNAc(b1-3)Gal(b1-4)GlcNAc(b1-3)Gal(b1-4)GlcNAc(b1-3)Gal(b1-4)GlcNAc(b1-3)Gal(b1-4)GlcNAc(b1-2)[GlcNAc(b1-3)Gal(b1-4)GlcNAc(b1-3)Gal(b1-4)GlcNAc(b1-3)Gal(b1-4)GlcNAc(b1-3)Gal(b1-4)GlcNAc(b1-6)]Man(a1-6)[GlcNAc(b1-3)Gal(b1-4)GlcNAc(b1-3)Gal(b1-4)GlcNAc(b1-3)Gal(b1-4)GlcNAc(b1-3)Gal(b1-4)GlcNAc(b1-2)Man(a1-3)]Man(b1-4)GlcNAc(b1-4)[Fuc(a1-6)]GlcNAc
# Summary of the method: as §1
# [39] = biological target: GlcNAc6S(b1-3)Gal(b1-4)GlcNAc
# Summary of the method: as §1
# [40] = biological target: Man(a1-2)Man(a1-3)[Man(a1-2)Man(a1-6)]Man(a1-6)[Man(a1-2)Man(a1-2)Man(a1-3)]Man
# Summary of the method: as §1
# [41] = biological target: MurNAc(b1-4)GlcNAc
# Summary of the method: as §1
# [42] = biological target: Neu5Ac(a2-3)Gal(b1-3)GalNAc(b1-4)[Neu5Ac(a2-8)Neu5Ac(a2-3)]Gal(b1-4)Glc
# Summary of the method: as §1
# [43] = biological target: Neu5Ac(a2-3)Gal(b1-3)GlcNAc
# Summary of the method: as §1
# [44] = biological target: Neu5Ac(a2-3)Gal(b1-3)[Neu5Ac(a2-6)]GlcNAc(b1-3)[Fuc(a1-3)[Gal(b1-4)]GlcNAc(b1-6)]Gal(b1-4)Glc
# Summary of the method: as §1
# [45] = biological target: Neu5Ac(a2-3)Gal(b1-4)GlcNAc(b1-2)[Neu5Ac(a2-3)Gal(b1-4)GlcNAc(b1-6)]Man(a1-6)[Neu5Ac(a2-3)Gal(b1-4)GlcNAc(b1-2)Man(a1-3)]Man(b1-4)GlcNAc(b1-4)GlcNAc
# Summary of the method: as §1
# [46] = biological target: Neu5Ac(a2-3)Gal(b1-4)GlcNAc(b1-6)[Neu5Ac(a2-3)Gal(b1-3)]GalNAc
# Summary of the method: as §1
# [47] = biological target: Neu5Ac(a2-3)Gal(b1-4)[Fuc(a1-3)]GlcNAc(b1-3)GalNAc
# Summary of the method: as §1
# [48] = biological target: Neu5Ac(a2-6)Gal(b1-4)GlcNAc(b1-2)Man(a1-6)[Man(a1-3)]Man(b1-4)GlcNAc(b1-4)GlcNAc
# Summary of the method: as §1
# [49] = biological target: Neu5Ac(a2-8)Neu5Ac(a2-3)[Gal(b1-3)GalNAc(b1-4)]Gal(b1-4)Glc
# Summary of the method: as §1
binder,measurement,setting,value
B1,glycan array binding signal (z-score),[1],-0.523
same,glycan array binding signal (z-score),[2],0.123
same,glycan array binding signal (z-score),[3],-0.573
same,glycan array binding signal (z-score),[4],-0.447
same,glycan array binding signal (z-score),[5],-0.684
same,glycan array binding signal (z-score),[6],-0.163
same,glycan array binding signal (z-score),[7],-0.584
same,glycan array binding signal (z-score),[8],-0.132
same,glycan array binding signal (z-score),[9],-0.375
same,glycan array binding signal (z-score),[10],16.3
same,glycan array binding signal (z-score),[11],0.084
same,glycan array binding signal (z-score),[12],-0.504
same,glycan array binding signal (z-score),[13],0.763
same,glycan array binding signal (z-score),[14],-0.31
same,glycan array binding signal (z-score),[15],-0.356
same,glycan array binding signal (z-score),[16],1.85
same,glycan array binding signal (z-score),[17],0.418
same,glycan array binding signal (z-score),[18],-0.839
same,glycan array binding signal (z-score),[19],0.121
same,glycan array binding signal (z-score),[20],-0.739
same,glycan array binding signal (z-score),[21],0.989
same,glycan array binding signal (z-score),[22],-0.441
same,glycan array binding signal (z-score),[23],-0.393
same,glycan array binding signal (z-score),[24],0.031
same,glycan array binding signal (z-score),[25],1.6
same,glycan array binding signal (z-score),[26],1.01
same,glycan array binding signal (z-score),[27],2.18
same,glycan array binding signal (z-score),[28],0.32
same,glycan array binding signal (z-score),[29],1.65
same,glycan array binding signal (z-score),[30],0.418
same,glycan array binding signal (z-score),[31],0.371
same,glycan array binding signal (z-score),[32],2.45
same,glycan array binding signal (z-score),[33],1.54
same,glycan array binding signal (z-score),[34],-0.359
same,glycan array binding signal (z-score),[35],-0.426
same,glycan array binding signal (z-score),[36],-0.142
same,glycan array binding signal (z-score),[37],1.5
same,glycan array binding signal (z-score),[38],1.28
same,glycan array binding signal (z-score),[39],-0.663
same,glycan array binding signal (z-score),[40],0.574
same,glycan array binding signal (z-score),[41],-0.389
same,glycan array binding signal (z-score),[42],-0.829
same,glycan array binding signal (z-score),[43],0.156
same,glycan array binding signal (z-score),[44],-0.376
same,glycan array binding signal (z-score),[45],-0.526
same,glycan array binding signal (z-score),[46],-0.478
same,glycan array binding signal (z-score),[47],1.49
same,glycan array binding signal (z-score),[48],1.67
same,glycan array binding signal (z-score),[49],0.946
